The record followed here is ChEMBL document CHEMBL3433997, “St. Jude Leishmania screening dataset” (2016).

Usually inhibition stands for the change of the read-out against control, counted positive when it falls.

In one experiment the target is Hexose transporter 1 (Plasmodium falciparum) (UniProt O97467). Description: ST_JUDE_LEISH: Cytotoxicity at 2uM final concentration against transgenic Leishmania Mexicana promastigotes LmPfHT that are glucose transport deficient and complemented with the Plasmodium falciparum hexose transporter. Activity is measured by DNA content using SYBR green in vitro. Type of experiment: functional.
On to `CC(C)(C)c1ccc(NC(=O)c2cccc(CN3CCN(Cc4cccc(O)c4)CC3)c2)cc1`, for which the inhibition was -0.15%.
Turning to `COc1ccc2ccccc2c1C=NN=c1cc(C)[nH]c2c(C)cccc12`, the inhibition is 1.8%.
As to `CCCc1cc(Cc2cnc(N)nc2N)cc(CCC)c1OCCCCC(=O)O`, the inhibition came to 1.3%.
Turning to `Cc1cccc2nc(-c3ccc(-c4ccc(CNCCc5ccncc5)cc4)cc3)[nH]c12`, the inhibition was determined as 21.1%.
For the compound `O=C(NCCCCN1CCN(c2cccc3c2OCCO3)CC1)c1ccc(NC(=O)c2cc(Cl)cc(Cl)c2)cc1`, the inhibition was 2.75%.
As for `O=C(Cc1c[nH]cn1)Nc1cccc(-c2ccc(-c3nc4cc(C(F)(F)F)ccc4[nH]3)s2)c1`, the inhibition is -3.59%.
As to `COc1ccc(CN2CCCC(C(=O)c3ccc(C(F)(F)F)cc3)C2)c(O)c1` (centres undefined), the inhibition stood at 4.48%.
The same measure, in the same setting: with `CS(=O)(=O)CCNc1cc(N2CCc3ncnc(Nc4ccc(OCc5cccc(F)c5)c(Cl)c4)c3C2)ncn1` the figure was 0.75%; with `CCCC(N)C(=O)NC1CCN(c2c(F)c(N)c3c(=O)c(C(=O)O)cn4c3c2Oc2ccccc2-4)C1` (centres undefined), 82.6%; with `CCN(CC)CCN(Cc1ccc(-c2ccc(C(F)(F)F)cc2)cc1)C(=O)Cn1c(CCc2cccc(C#N)c2)nc(=O)c2ccccc21`, 1.83%.
For `CC(=O)c1c[nH]c2ccc(/C=C/C(=O)NC3CCC(CCN4CCc5ccc(C#N)cc5CC4)CC3)cc12` (centres undefined), the inhibition is 14.9%.
As to `CCOc1ccccc1NC(=O)C(Sc1nc(C)cc(C)c1C#N)c1ccccc1` (centres undefined), the inhibition turned out to be 3.77%.
As to `CC(C)N1CCC(NCc2ccc(-c3ccc(Cl)cc3)cc2)CC1`, the inhibition is 13.6%.
In the case of `Cc1ccccc1C1CCN(C2CCC(NC(=O)/C=C/c3cccc(Cl)c3Cl)CC2)CC1` (centres undefined), the inhibition came to 1.26%.
For the compound `Cc1cccc2nc(-c3ccc(-c4cccc(NCc5cn6cccnc6n5)c4)cc3)[nH]c12`, the inhibition turned out to be 0.59%.
For the compound `COc1cccc(NC(=O)c2cc(Br)cc(N3CCN(c4ccncc4)CC3)c2)c1`, the inhibition turned out to be 2.07%.
Consider `CCCC(CNCc1cccc(I)c1)CNc1cc(=O)c2ccccc2[nH]1` (centres undefined), for which the inhibition came to 2.83%.
On to `CC1CN(Cc2cccc(-c3ccc(-c4nc5cc(F)ccc5[nH]4)cc3)c2)CC(C)O1` (centres undefined), for which the inhibition is 1.73%.
Same read-out and setting: with `CCc1cn(CC(=O)N(CCOc2ccc(-c3ccc(C(F)(F)F)cc3)cc2)CCN(CC)CC)c(SCc2ccc(F)cc2)nc1=O` the figure was 0.65%.
On to `CCN(CC)CCN(Cc1ccc(-c2ccc(C(F)(F)F)cc2)cc1)C(=O)Cn1c(CCC2CCCCC2)nc(=O)c2ccccc21`, for which the inhibition was found to be 1.35%.
On to `Clc1nc2ccccn2c1C=Cc1ccc2ccccc2n1`, for which the inhibition worked out at 3.43%.
The same measure, in the same setting: to `CS(=O)(=O)CCN(CCS(C)(=O)=O)Cc1ccc(-c2ccc3ncnc(Nc4ccc(OCc5cccc(F)c5)c(Cl)c4)c3c2)o1` belongs 2.02%; to `COc1ccc(S(=O)(=O)NC2CCN(CCCOc3ccnc4cc(Cl)ccc34)C2)cc1OC` (centres undefined), 3.81%; to `COc1cccc(-c2ccc3c(-c4cccc(S(C)(=O)=O)c4)cnc(N)c3c2)c1`, 5.42%.

For a further experiment, the target named is Glucose transporter (Leishmania mexicana) (UniProt O61059). Description: ST_JUDE_LEISH: Cytotoxicity at 2uM final concentration against transgenic Leishmania Mexicana promastigotes LmGT2 that are glucose transport deficient and complemented with the L. Mexicana glucose transporter 2. Activity is measured by DNA content using SYBR green in vitro. Type of experiment: functional.
Consider `COc1ccc(-c2cccc(NC(=O)c3cccc(Cl)c3)c2)cc1CN1CCC(O)CC1`, for which the inhibition amounted to 5.34%.
On the same count and under the same terms, to `Nc1ncc(-c2ccsc2)cc1-c1nc2ccccc2[nH]1` belongs 2.5%.
Turning to `COc1cccc(CN2CCCC(OC(c3ccccc3)c3ccccc3)C2)c1O` (centres undefined), the inhibition came out at 0.05%.
In the case of `c1ccc(CCNc2nc(NCC(c3ccccc3)c3ccccc3)c3nc[nH]c3n2)cc1`, the inhibition was found to be 1.17%.
Take `COc1cccc(COCC(O)CN(CCc2ccccn2)C(=O)c2ccccc2F)c1` (centres undefined): the inhibition stood at 2.65%.
Turning to `Cc1cccc(-n2nc(C)c3c2NC(=O)CC3C(=O)c2ccc(Cl)s2)c1` (centres undefined), the inhibition was 2.73%.
On the same count and under the same terms, with `Cc1ccccc1C(=O)NC(NC(=S)Nc1ccc([N+](=O)[O-])cc1)C(Cl)(Cl)Cl` (centres undefined) the figure was 0.22%; with `O=C(/C=C/c1ccc(Cl)c(Cl)c1)NCCCCCN1CCCN(C(=O)Nc2ccc(F)c(F)c2)CC1`, 6.1%; with `CNC(=O)c1ccccc1Nc1nc(Nc2ccc(CCN3CCN(C)CC3)cc2)ncc1Cl`, 56%.
`COc1ccc2ccccc2c1CCCCN1CCN(CC(c2ccc(F)cc2)N2CCC2)CC1` (centres undefined): the inhibition was 3.18%.
Same read-out and setting: with `COc1cc(NC(=O)Nc2cccc3ccccc23)c(OC)cc1Cl` the figure was 3.81%; with `COc1ccc(C(=O)COc2cccc(/C=C/C(=O)O)c2)cc1OC`, -0.23%; with `CN=C(NC)c1cccc(NC(=O)C=Cc2ccc(C=CC(=O)Nc3cccc(C(=NC)NC)c3)cc2)c1`, -0.11%.
For the compound `c1ccc(-n2ncc(CNCc3ccc(-c4cccc(-c5nc6ccccc6[nH]5)c4)cc3)n2)cc1`, the inhibition is -2.38%.
Take `O=C(Nc1ccc(Cn2ncc(N3CCNCC3)c(Cl)c2=O)cc1)Nc1ccc(-c2ccccc2)cc1`: the inhibition is -0.78%.
For `O=C(NCCCCN1CCC(c2ccc3c(c2OCC2COCO2)CCCC3)CC1)c1ccc(-c2ccc(C(F)(F)F)cc2)cc1` (centres undefined), the inhibition was found to be 1.97%.
With `CC(C)(C)c1ccc(NC(=O)c2cccc(CN3CCN(Cc4cccc(O)c4)CC3)c2)cc1`, the inhibition came to 0.64%.
In the case of `COc1ccc2ccccc2c1C=NN=c1cc(C)[nH]c2c(C)cccc12`, the inhibition came to 3.6%.
For the compound `CCCc1cc(Cc2cnc(N)nc2N)cc(CCC)c1OCCCCC(=O)O`, the inhibition came to 0.16%.
Consider `Cc1cccc2nc(-c3ccc(-c4ccc(CNCCc5ccncc5)cc4)cc3)[nH]c12`, for which the inhibition stood at 10.1%.
Consider `O=C(NCCCCN1CCN(c2cccc3c2OCCO3)CC1)c1ccc(NC(=O)c2cc(Cl)cc(Cl)c2)cc1`, for which the inhibition was 3.56%.
Still for that read-out and setting: to `O=C(Cc1c[nH]cn1)Nc1cccc(-c2ccc(-c3nc4cc(C(F)(F)F)ccc4[nH]3)s2)c1` belongs -0.81%; to `COc1ccc(CN2CCCC(C(=O)c3ccc(C(F)(F)F)cc3)C2)c(O)c1` (centres undefined), 3.56%.
On the same count and under the same terms, with `CS(=O)(=O)CCNc1cc(N2CCc3ncnc(Nc4ccc(OCc5cccc(F)c5)c(Cl)c4)c3C2)ncn1` the figure was 0.08%; with `CCCC(N)C(=O)NC1CCN(c2c(F)c(N)c3c(=O)c(C(=O)O)cn4c3c2Oc2ccccc2-4)C1` (centres undefined), 76.2%; with `CCN(CC)CCN(Cc1ccc(-c2ccc(C(F)(F)F)cc2)cc1)C(=O)Cn1c(CCc2cccc(C#N)c2)nc(=O)c2ccccc21`, 2.44%.
For the compound `CC(=O)c1c[nH]c2ccc(/C=C/C(=O)NC3CCC(CCN4CCc5ccc(C#N)cc5CC4)CC3)cc12` (centres undefined), the inhibition stood at 18.9%.
`CCOc1ccccc1NC(=O)C(Sc1nc(C)cc(C)c1C#N)c1ccccc1` (centres undefined): the inhibition turned out to be 6.45%.
Turning to `CC(C)N1CCC(NCc2ccc(-c3ccc(Cl)cc3)cc2)CC1`, the inhibition was found to be 10.2%.
Take `Cc1ccccc1C1CCN(C2CCC(NC(=O)/C=C/c3cccc(Cl)c3Cl)CC2)CC1` (centres undefined): the inhibition came to 4.18%.
On to `Cc1cccc2nc(-c3ccc(-c4cccc(NCc5cn6cccnc6n5)c4)cc3)[nH]c12`, for which the inhibition was -2.51%.
As for `COc1cccc(NC(=O)c2cc(Br)cc(N3CCN(c4ccncc4)CC3)c2)c1`, the inhibition stood at 2.41%.
On to `CCCC(CNCc1cccc(I)c1)CNc1cc(=O)c2ccccc2[nH]1` (centres undefined), for which the inhibition was found to be 2.67%.
Take `CC1CN(Cc2cccc(-c3ccc(-c4nc5cc(F)ccc5[nH]4)cc3)c2)CC(C)O1` (centres undefined): the inhibition is 2.23%.
The same measure, in the same setting: with `CCc1cn(CC(=O)N(CCOc2ccc(-c3ccc(C(F)(F)F)cc3)cc2)CCN(CC)CC)c(SCc2ccc(F)cc2)nc1=O` the figure was -0.06%.
Same read-out and setting: to `CCN(CC)CCN(Cc1ccc(-c2ccc(C(F)(F)F)cc2)cc1)C(=O)Cn1c(CCC2CCCCC2)nc(=O)c2ccccc21` belongs 0.43%.
As for `Clc1nc2ccccn2c1C=Cc1ccc2ccccc2n1`, the inhibition turned out to be 2.76%.
The same measure, in the same setting: to `CS(=O)(=O)CCN(CCS(C)(=O)=O)Cc1ccc(-c2ccc3ncnc(Nc4ccc(OCc5cccc(F)c5)c(Cl)c4)c3c2)o1` belongs 2.35%; to `COc1ccc(S(=O)(=O)NC2CCN(CCCOc3ccnc4cc(Cl)ccc34)C2)cc1OC` (centres undefined), 2.88%; to `COc1cccc(-c2ccc3c(-c4cccc(S(C)(=O)=O)c4)cnc(N)c3c2)c1`, 2.21%.
